Format in all cases: functional
Experiment [1] relates to Plasmodium falciparum. Kind of experiment: GSK_TCMDC: Inhibition of Plasmodium falciparum 3D7 in whole red blood cells, using parasite LDH activity as an index of growth. Test compounds present at 2uM.
Experiment [2] concerns Plasmodium falciparum. Kind of experiment: GSK_TCMDC: Inhibition of Plasmodium falciparum Dd2 in whole red blood cells, using parasite LDH activity as an index of growth. Test compounds present at 2uM.
Another experiment deals with HepG2. In words: GSK_TCMDC: Percent inhibition of human HepG2 cell line. Test compounds present at 10uM.

Structures are written as SMILES.

Broadly, the Inhibition is the relative decrease from the control value, in per cent. A higher Inhibition goes with strong suppression. On to `COc1ccc(CN(C)CCCc2ccc(NC(=O)c3cccc4c(O)c5ccccc5nc34)cc2)cc1OC`, for which the values for the Inhibition in the experiment on Plasmodium falciparum [1], with Plasmodium falciparum [2] and in the experiment with HepG2 were 99%, 54% and 77%, respectively.
The like results for `CCN(CC)CCN(Cc1ccc(-c2ccc(C(F)(F)F)cc2)cc1)C(=O)c1c[nH]c2ccc(Br)cc12` were, in that order, 90%, 74% and 80%.
For `FC(F)(F)c1ccc2c(NN=Cc3cccc(Cl)c3)ccnc2c1` the same measures were 93%, 59% and 7%.
Take `[O-][S+]1c2ccccc2Sc2ccccc21`: the results for the Inhibition in the experiment on Plasmodium falciparum [1], with Plasmodium falciparum [2] and in the experiment on HepG2 were 99%, 0% and 48%, respectively.
For `CCCN1CCC(NCc2cn(C)nc2-c2ccc(Oc3ccccc3)cc2)CC1` the same measures were 88%, 44% and 34%.
The like results for `COc1ccc(NS(=O)(=O)c2ccc(C(=O)Nc3ccc(OC(F)(F)F)cc3)cc2)cc1N1CCN(CC2CC2)CC1.O=C(O)C(F)(F)F` were, in that order, 89%, 0% and 18%.
For `CCCN(Cc1nnc(-c2cccs2)o1)C(=O)C1COc2ccccc2O1` (stereo not given) the same measures were 87%, 49% and 1%.
For the compound `Cc1ccc(NC(=O)c2nc(N3CCN(c4ccncc4)CC3)ccc2Cl)cc1F.O=C(O)C(F)(F)F`, the Inhibition was found to be 100% with Plasmodium falciparum [1], 57% with Plasmodium falciparum [2] and 51% in the experiment with HepG2.
The like results for `CCCNC(=O)c1ccc(N2CCC(c3ccccc3C)CC2)nc1.O=C(O)C(F)(F)F` were, in that order, 86%, 80% and 6%.
With `O=C(N[C@@H](Cc1ccccc1)C(=O)NC1CCCc2ccccc21)c1ccc(O)c(-c2cccc(C(F)(F)F)c2)c1` (stereo not given in full), the results for the Inhibition in the experiment on Plasmodium falciparum [1], in the experiment on Plasmodium falciparum [2] and with HepG2 were 91%, 41% and 0%, respectively.
The like results for `CCOc1ccc(-c2nonc2NC(=O)c2ccccc2F)cc1OCC` were, in that order, 90%, 100% and 0%.
For `COc1ccc(CCN2CCC(Nc3nc4ccccc4n3CCc3ccc(OC)cc3)CC2)cc1.Cl` the same measures were 100%, 88% and 34%.
For the compound `CCc1cc(=O)[nH]c(-n2nc(C)cc2NC(=O)CC(c2ccccc2)c2ccccc2)n1`, the Inhibition is 92% in the experiment on Plasmodium falciparum [1], 75% with Plasmodium falciparum [2] and 37% in the experiment with HepG2.
With `CC(CN(C)C)C(=O)Nc1cccc(-c2cccc(-c3nc4cc(F)ccc4[nH]3)c2)c1` (stereo not given), the Inhibition with Plasmodium falciparum [1] was found to be 100%; in the experiment on Plasmodium falciparum [2] it was 94%; in the experiment with HepG2, 29%.
For `O=C(Nc1ccccc1Br)c1cn(-c2ccccc2)nc1-c1cccc([N+](=O)[O-])c1` the same measures were 92%, 36% and 7%.
The like results for `CC(=O)Nc1ccc(C(=O)Nc2ccc(-c3cccc(-c4nc5cc(C(F)(F)F)ccc5[nH]4)c3)cc2)cn1` were, in that order, 100%, 98% and 29%.
Take `Br.CC1(C)NC(N)=NC(=N)N1OCCCc1cccc(C(F)(F)F)c1`: the Inhibition was 95% with Plasmodium falciparum [1], 95% in the experiment with Plasmodium falciparum [2] and 62% with HepG2.
With `O=C(Nc1ccccc1Cl)c1cc2ccccc2cc1O`, the Inhibition came out at 94% with Plasmodium falciparum [1], 72% in the experiment on Plasmodium falciparum [2] and 2% in the experiment with HepG2.
The like results for `COc1ccc(-c2cncc(-c3ccc(OC)c(OC)c3)n2)cc1OC.Cl` were, in that order, 95%, 90% and 6%.
For `CCc1nc(N)nc(N)c1-c1cccc(Cl)c1`, the figures for the Inhibition in the experiment with Plasmodium falciparum [1], in the experiment on Plasmodium falciparum [2] and in the experiment with HepG2 were 94%, 1% and 60%, respectively.
The like results for `C=CCN1C(=O)CN(S(=O)(=O)c2ccc(-n3nc(C)cc3C)cc2)C1=S` were, in that order, 93%, 0% and 5%.
Regarding `O=C(NCCCCN1CCC(c2ccc3c(c2OCCCO)CCCC3)CC1)c1ccc(-c2ccc(C(F)(F)F)cc2)cc1`, the Inhibition in the experiment with Plasmodium falciparum [1] is 83%; in the experiment with Plasmodium falciparum [2] it was 53%; in the experiment with HepG2, 98%.
`Cc1ccc(Nc2nc(C)cc(Nc3cccc(C#N)c3)n2)cc1`: the figures for the Inhibition in the experiment on Plasmodium falciparum [1], with Plasmodium falciparum [2] and in the experiment on HepG2 were 100%, 96% and 14%, respectively.
The like results for `O=C(NCCCCN1CCC(c2ccc3ccccc3c2)CC1)c1ccc(NC(=O)c2ccc(Cl)cc2)cc1` were, in that order, 100%, 93% and 24%.
The like results for `O=C(Nc1ccc(F)cc1)c1nc2ccccc2nc1Cl` were, in that order, 80%, 62% and 44%.
For `CN(C)CCNC(=O)c1ccc2c(c1)n(C1CCN(S(=O)(=O)c3ccc(-c4ccccc4)cc3)CC1)c(=O)n2CC1CCCCC1`, the Inhibition with Plasmodium falciparum [1] stood at 100%; in the experiment on Plasmodium falciparum [2], 66%; with HepG2, 47%.
Regarding `CN(C)CCCn1c(N)c(-c2nc3ccccc3[nH]2)c2nc(C#N)c(C#N)nc21`, the Inhibition with Plasmodium falciparum [1], in the experiment with Plasmodium falciparum [2] and with HepG2 was 100% in each case.
In the case of `Cc1noc(C)c1-c1ccc2c(Nc3ccccc3C(C)(C)C)c(C(=O)NC3CCCC3)cnc2c1.Cl`, the Inhibition with Plasmodium falciparum [1] worked out at 93%; with Plasmodium falciparum [2] it was 79%; in the experiment on HepG2, 27%.
With `CN1CCN(c2cc3c(cc2Cl)CCN3C(=O)Cc2ccc(Cl)c(NC(=O)Nc3cccc(C#N)c3)c2)CC1`, the Inhibition with Plasmodium falciparum [1] was found to be 99%; in the experiment on Plasmodium falciparum [2], 40%; in the experiment on HepG2, 0%.
The like results for `COc1cc(F)c2nccc([C@@H](O)CN3CCC(NCc4nc5cccc(F)c5[nH]4)CC3)c2c1.O=C(O)C(=O)O` were, in that order, 99%, 5% and 11%.
`CC(C)N1CCN(C(CN2CCN(CCCOc3ccccc3-c3ccccc3)CC2)c2ccc(F)cc2)CC1.Cl` (stereo not given): the values for the Inhibition in the experiment with Plasmodium falciparum [1], with Plasmodium falciparum [2] and in the experiment with HepG2 were 100%, 96% and 98%, respectively.
For `c1cn(-c2ccc(CNc3nccc(Nc4ccc(OCCN5CCOCC5)cc4)n3)cc2)cn1` the same measures were 100%, 3% and 2%.
The like results for `COc1cc(CNC[C@@H](O)[C@H](Cc2ccccc2)NC(=O)c2cc(OC(C)C)cc(N3CCCS3(=O)=O)c2)cc(OC)c1.Cl` were, in that order, 97%, 72% and 0%.
Consider `CC(CCCCCC(=O)Nc1ccc(CC(C)NCCc2cccc(Cl)c2)cc1)NCCc1cccc(Cl)c1` (stereo not given), for which the Inhibition was 91% in the experiment on Plasmodium falciparum [1], 37% in the experiment on Plasmodium falciparum [2] and 99% in the experiment on HepG2.
For `O=c1cc(NCCCNCc2cccc3c2OC(F)(F)O3)[nH]c2ccccc12` the same measures were 88%, 15% and 4%.
For `CN(CCC(O)c1ccc(Cl)c(Cl)c1)CC1CC1C(=O)c1ccccc1` (stereo not given) the same measures were 98%, 96% and 11%.
Turning to `O=C(Cc1c[nH]cn1)Nc1ccc(-c2cccc(-c3nc4cc(F)ccc4[nH]3)c2)cc1`, the Inhibition in the experiment with Plasmodium falciparum [1] stood at 100%; in the experiment with Plasmodium falciparum [2] it was 70%; in the experiment with HepG2 it was 28%.
Regarding `O=C(Nc1cccc(Cl)c1N1CCOCC1)C(Cl)(Cl)Cl`, the Inhibition in the experiment on Plasmodium falciparum [1] stood at 96%; with Plasmodium falciparum [2] it was 95%; with HepG2, 3%.
For `COc1ccc(CN(C)CCCc2ccc(NC(=O)c3cc4ccccc4[nH]3)cc2)cc1OC.O=C(O)/C=C/C(=O)O` the same measures were 97%, 31% and 39%.
For `COCC(C)n1c(SCC(=O)Nc2cc(C(F)(F)F)ccc2Cl)nc2ccccc2c1=O` (stereo not given) the same measures were 97%, 96% and 3%.
`Clc1ccc2nc(-c3cccnc3)[nH]c2c1`: the Inhibition in the experiment with Plasmodium falciparum [1] worked out at 92%; with Plasmodium falciparum [2] it was 97%; in the experiment with HepG2, 0%.
With `CCCCOc1ccc(-c2nc3ccccc3[nH]2)cc1`, the Inhibition in the experiment with Plasmodium falciparum [1] is recorded as 86%; in the experiment with Plasmodium falciparum [2], 82%; in the experiment on HepG2, 21%.
Turning to `Cc1cc(C(=O)NCc2ccc(-c3c(C)noc3C)cc2)n(-c2ccccc2)n1`, the values for the Inhibition in the experiment on Plasmodium falciparum [1], in the experiment on Plasmodium falciparum [2] and with HepG2 were 92%, 90% and 4%, respectively.
On to `CCCCN(CCCC)/C(=N/c1cccc(Cl)c1Cl)Nc1ccc(C#N)cc1O`, for which the Inhibition with Plasmodium falciparum [1] is listed as 89%; with Plasmodium falciparum [2], 69%; in the experiment with HepG2, 4%.
Regarding `O=C(Nc1ccc(CCN2CCC(c3nc(COCC(F)(F)F)c(-c4ccccc4)o3)CC2)cc1)c1ccc(F)cc1`, the Inhibition came to 86% with Plasmodium falciparum [1], 3% with Plasmodium falciparum [2] and 9% in the experiment with HepG2.
On to `Fc1ccc(COc2ccc(Nc3ncnc4ccc(I)cc34)cc2Cl)cc1`, for which the Inhibition in the experiment on Plasmodium falciparum [1] was 86%; in the experiment with Plasmodium falciparum [2], 30%; in the experiment with HepG2, 28%.
Regarding `COc1ccc2c(NN=Cc3cccc(Cl)c3)ccnc2c1`, the figures for the Inhibition in the experiment with Plasmodium falciparum [1], with Plasmodium falciparum [2] and with HepG2 were 100%, 94% and 32%, respectively.
`Cc1cc(C)cc(OCC(O)CN(Cc2cc(Cl)cc(Cl)c2)C(=O)Nc2ccc([N+](=O)[O-])cc2)c1` (stereo not given): the Inhibition amounted to 95% in the experiment with Plasmodium falciparum [1], 38% in the experiment on Plasmodium falciparum [2] and 0% with HepG2.
For `CCOc1ccc2c(=NN=Cc3cccc(OC)c3OC)cc(C)[nH]c2c1`, the Inhibition in the experiment with Plasmodium falciparum [1] is listed as 100%; with Plasmodium falciparum [2] it was 85%; in the experiment on HepG2, 4%.
For `CCCN(CC1CC1)c1ncc(-c2cccc(CNCCC3CCCN3C)c2)cn1` (stereo not given) the same measures were 98%, 43% and 77%.

These data come from ChEMBL document CHEMBL1157539, “Thousands of chemical starting points for antimalarial lead identification” (Nature, 2010).
